Screening data deposited in PubChem BioAssay by National Center for Advancing Translational Sciences (NCATS).
Most compounds without a hit are left out; they make up all but 0.63% or so of the library.
S-ASM inh: blocks human secretory acid sphingomyelinase | Potency, µM (titrated, usually from 57.5 µM), actives largely listed as inhibitors | AID 504937 | placental ASM, HMU-PC fluorogenic substrate, 60 min | 0.006% of 340,000 active | P17405; active = well fitted inhibition curve with a large enough effect; inconclusive = small, poorly fitted or top-dose-only effect; inactive = no such curve, though single readings can be large or run the other way
Target sequence (P17405 47-631 limits assumed): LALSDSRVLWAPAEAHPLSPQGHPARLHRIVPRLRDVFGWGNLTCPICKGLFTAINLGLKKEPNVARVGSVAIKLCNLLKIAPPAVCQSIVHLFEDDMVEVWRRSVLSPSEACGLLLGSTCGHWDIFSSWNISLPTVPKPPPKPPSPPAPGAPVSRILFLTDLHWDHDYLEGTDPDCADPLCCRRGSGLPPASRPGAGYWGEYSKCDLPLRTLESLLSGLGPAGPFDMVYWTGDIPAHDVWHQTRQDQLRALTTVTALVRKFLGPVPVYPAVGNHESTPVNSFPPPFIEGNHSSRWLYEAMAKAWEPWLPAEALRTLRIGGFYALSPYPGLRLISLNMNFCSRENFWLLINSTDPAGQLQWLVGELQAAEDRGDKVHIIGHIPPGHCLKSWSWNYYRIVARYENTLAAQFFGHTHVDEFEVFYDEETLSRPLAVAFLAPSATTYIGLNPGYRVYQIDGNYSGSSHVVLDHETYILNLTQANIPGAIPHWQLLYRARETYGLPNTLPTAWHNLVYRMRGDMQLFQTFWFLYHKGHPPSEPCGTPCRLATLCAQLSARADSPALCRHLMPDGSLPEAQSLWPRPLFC
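Fluorogenic HMU-PC substrate (9 uM final) is turned over by placental ASM in 60 min at 37 C after a 10 min compound preincubation. Reaction ended by alkaline stop (pH 10), with fluorescence read at 386/447 nm.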
gsp ag: gsp mutant agonism; gsp mutant cells, cAMP HTRF, 30 min; Potency, µM (doses to about 76.9 µM), most hits filed as activators; 0.13% of 340,000 active; active = well fitted activation curve with a large enough effect; inconclusive = small, poorly fitted or top-dose-only effect, or another doubt; inactive = no such curve, though single readings can be large or run the other way; cell line not stated here;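 note: phosphodiesterase inhibitor Ro 20-1724 added with compounds to block cAMP breakdown; nearly all actives have a fitted effect of over 60% in size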
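Cells in DMEM/10% FBS with G418 were pretreated with compounds in DMSO plus […] (300 uM stock) for 30 min at 37C. cAMP was measured by HTRF (cAMP-d2 plus anti-cAMP antibody-K) after 30 min at room temperature.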
gsp antagonist: gsp mutant antagonism. gsp-mutant cells, cAMP HTRF, 30 min. Potency, µM (top dose mostly 76.9 µM), hits mostly inhibitors. 0.4% of 340,000 active. AID 624288; calls by dose curve; cell line not stated here;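 note: intracellular cAMP measured with PDE inhibitor Ro 20-1724 present during compound exposure; nearly all actives have a fitted effect of over 65% in size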
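HTRF cAMP read-out (cAMP-d2 plus anti-cAMP antibody-K in lysis buffer, 30 min RT). Before lysis, cells are exposed to compounds with […] for 30 min at 37C in DPBS containing Ca/Mg, BSA and Tween 20.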
TSHR antag: antagonists of human thyroid stimulating hormone receptor. P16473. TSHR-expressing cells, TSH-stimulated cAMP HTRF, 2 h; active compounds read low. activity change, negative = inhibition, % at 11.5 µM. 0.2% of 330,000 active. AID 504810;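 active = activity change below a set negative limit, meaning inhibition stronger than a set level, cut at about -70% in these data; inconclusive = activity change between two set negative limits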
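Cell-based HTRF cAMP assay; TSHR cells + compound, TSH EC80 (4nM final), 2 h, 37 deg C. Lysis with anti-cAMP cryptate and cAMP-d2, 30 min RT, read 665/620 nm.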
Of the large screens only hits and unclear results are named; the others gave an inactive call.

CC(C)(C)OC(=O)NCc1ccc(CNC(=O)c2nc[nH]c2C(=O)NCc2ccc(CNC(=O)OC(C)(C)C)cc2)cc1	none (no result: gsp ag)
Cc1cccc(N(C)S(=O)(=O)c2nnc(NC(=O)C3CCCCC3)s2)c1	none (no result: S-ASM inh, gsp ag, gsp antagonist)
COc1cccc(NC(=O)CN(C)C(=O)Cn2c(=O)oc3ccccc32)c1	none
CCOC(=O)c1nc(C)sc1-c1ccnn1S(=O)(=O)c1ccc(C)cc1	TSHR antag -78
O=C(NCc1ccccc1)c1sc(=S)n2c1[nH]c(=O)c1ccccc12	TSHR antag -79
Brc1ccsc1-c1csc(-c2ccncc2)n1	gsp ag 18µM
CN1CCN(C(=O)c2cc3c(=O)n4ccccc4nc3s2)CC1	gsp ag 13µM
Cn1c(=S)[nH]c2c(c1=O)C(C)(C)Cc1ccccc1-2	none
Cc1ccc(OCC(=O)N2CCN(c3nnc(-c4ccc(C)cc4)c4ccccc34)CC2)cc1	gsp antagonist 35.5µM
COc1ccc(C(=O)NC2=Nc3ccccc3N=C(C)C2c2ccccc2)cc1 (stereo unspecified)	gsp antagonist inconclusive
Cc1ccc(-c2nnc(SCC(=O)NC3CCCC3)n2C)cc1	TSHR antag -94
CCN1C(=NCCCCO)N[C@@H](c2ccccc2)C(C(=O)OC)=C1C	none (no result: S-ASM inh, gsp ag, gsp antagonist)
O=C(Nc1ccc(C(O)(C(F)(F)F)C(F)(F)F)cc1)c1ccc(Cl)c([N+](=O)[O-])c1	S-ASM inh inconclusive, gsp antagonist 35µM
Clc1ccccc1CN(Cc1ccco1)Cc1nnnn1C1CCCC1	gsp antagonist 20µM
Cc1cccc(NC(=O)CCC(=O)N2CCOCC2)n1	none
Cc1ccc(-c2noc(C3CCCN(C(=O)c4c(F)cccc4F)C3)n2)cc1 (stereo unspecified)	gsp antagonist inconclusive
O=C(CSc1c(Cl)cccc1Cl)N1CCC(c2nc3ccccc3s2)CC1	gsp antagonist inconclusive
Cc1cccc(CCNC(=O)COc2cc(=O)n(C)c3ccccc23)c1	gsp antagonist 32µM
CCCCOCCCNc1ncnc2c1[nH]c1ccccc12	gsp antagonist 7.9µM, TSHR antag inconclusive
Cc1cc(C)nc(SCC(=O)OCC(=O)Nc2ccccc2)n1	none
Cc1c(C(=O)N(C)C)sc(NC(=O)c2cc([N+](=O)[O-])cc([N+](=O)[O-])c2)c1C#N	gsp antagonist 40µM
O=C(O)c1ccc(S(=O)(=O)N[C@H](Cc2ccc([N+](=O)[O-])cc2)C(=O)O)cc1	none (no result: S-ASM inh, gsp ag, gsp antagonist)
COc1ccccc1NC(=O)N1CCCC(CNC(=O)c2ccccc2Cl)C1 (stereo unspecified)	gsp antagonist 44.7µM
CCCCN(C(=O)C(C)Oc1ccc(Br)cc1)c1c(N)n(CC(C)C)c(=O)[nH]c1=O (stereo unspecified)	none
O=C(NC1CCCCC1)c1cc(-c2ccccc2O)on1	TSHR antag -80
O=S(=O)(Nc1cccc(-c2ccc(N3CCCCCC3)nn2)c1)c1ccc(F)cc1	gsp ag inconclusive, gsp antagonist inconclusive, TSHR antag -83.1
Cc1ccc(-c2nnc(N3CCC(C)CC3)c3ccccc23)cc1	gsp antagonist 25.1µM
Cc1cc(NS(=O)(=O)c2ccc(NC(=O)/C=C/c3cccc(Cl)c3)cc2)no1	none
Cc1csc(C(C#N)C(=O)c2cc3ccccc3o2)n1 (stereo unspecified)	gsp antagonist 25µM
Cc1cccc(NC(=O)COc2ccccc2C(=O)NC(C)c2ccccc2)c1 (stereo unspecified)	gsp antagonist 28µM
O=C(O)c1cc(-c2ccc(N3CCOCC3)cc2)nn1-c1ccc(F)cc1F	none
Cc1ccccc1C(=O)N1CCC(C(=O)Nc2nccs2)CC1	gsp ag inconclusive
CCOC(=O)N1CCN(C(=O)c2cc3c(=O)n4ccccc4nc3s2)CC1	gsp ag inconclusive
C=CCn1c(SCC(=O)NC2CCS(=O)(=O)C2)nnc1-c1ccc(Cl)cc1 (stereo unspecified)	none
Cc1ccccc1C(=O)NN1CC(C(=O)OCc2ccc(Cl)c(Cl)c2)CC1=O (stereo unspecified)	gsp antagonist 31.6µM
CN(C)/C=C/c1oc2ccc(O)cc2c1[N+](=O)[O-]	gsp antagonist 28µM
CCc1cc2c(N3CCN(c4ccccc4)CC3)ncnc2s1	gsp antagonist 50µM
CC(=O)c1cccc(Nc2nc(=O)c3cccnc3s2)c1	gsp ag inconclusive
O=C(CSc1nc2ccsc2c(=O)n1CC1CCC(C(=O)O)CC1)c1ccc(F)cc1 (stereo unspecified)	gsp ag inconclusive, gsp antagonist inconclusive
O=C(c1ccc(Br)o1)N1CCN(c2ccc(F)cc2)CC1	none
COc1ccc(CN(C)C(=O)CNC(=O)c2ccc3ccccc3c2)c(OC)c1	none
Cc1ccc(S(=O)(=O)c2c(C(=O)c3ccccc3)cnc3cc4c(cc23)OCCO4)cc1	TSHR antag -83
O=C1C2C=CC=CC2=NC(=S)N1CCN1CCC(=C(c2ccc(F)cc2)c2ccc(F)cc2)CC1 (stereo unspecified)	none (no result: S-ASM inh, gsp ag, gsp antagonist)
CCC(=O)Nc1c(-c2ccccc2Cl)c(=O)c2ccccc2n1CC	gsp ag 15.8µM
CCCCNC(=O)c1sc(=S)n2c1[nH]c(=O)c1ccc(C(=O)NCCc3ccc(OC)c(OC)c3)cc12	gsp ag inconclusive, gsp antagonist 35µM
COCCC(=O)N1CCC(Oc2ccc(C(=O)NCc3nccn3C)cc2)CC1	none
COc1cccc(Nc2nc3ccccc3nc2NS(=O)(=O)c2cccs2)c1	gsp antagonist 14.1µM, TSHR antag inconclusive
COc1cccc(-c2nnc(NC(=O)c3ccc(S(=O)(=O)N4CC(C)OC(C)C4)cc3)o2)c1 (stereo unspecified)	gsp antagonist 35µM
Cc1cc(/C=C2\SC(=S)NC2=O)c(C)n1-c1ccc(O)cc1	gsp antagonist 31.6µM
O=C(Cc1ccccc1)Nc1ncnc2c1C(c1ccccc1)c1c(ccc3ccccc13)O2 (stereo unspecified)	none (no result: gsp ag, gsp antagonist)
C=C1N(C)c2cc([N+](=O)[O-])c(N)cc2C1(C)C	gsp antagonist 28µM
O=C(COc1cccnc1[N+](=O)[O-])N1CCN(S(=O)(=O)c2ccccc2)CC1	gsp antagonist 50.1µM
COc1ccc(COc2ccccc2C(=O)NCc2ccccc2)cc1F	gsp antagonist 28.2µM
Cc1ccc(SCC(=O)Nc2cc([N+](=O)[O-])ccc2O)cc1	gsp antagonist 50µM
CCOC(=O)N1CCN(C(=O)CSCC(=O)Nc2nc(-c3ccc(C)cc3)cs2)CC1	gsp antagonist 32µM
Cc1cccc(-c2ccc3[nH]c4c(c3c2)CCN2C[C@@H]([C@H](C)OC(=O)Nc3ccccc3C)[C@@H](N(C)C(=O)Nc3ccccc3C)C[C@@H]42)c1	none (no result: S-ASM inh, gsp antagonist, TSHR antag)
Cc1cccc(NC(=O)CN(C)S(=O)(=O)c2ccc(Br)cc2)n1	none
COC(=O)c1ccc(OC(=O)CS(=O)c2ccccc2[N+](=O)[O-])cc1 (stereo unspecified)	none
CCCn1c(=O)c(C)cn2nc(N)nc12	none (no result: S-ASM inh, gsp ag, gsp antagonist)
O=C(Nc1ccc(C(=O)N2CCN(c3ccc(Cl)cc3)CC2)cc1)C1=CSCCO1	gsp antagonist inconclusive
CCc1ccc(NC(=O)c2nc(S(=O)(=O)Cc3ccccc3)ncc2Cl)cc1	TSHR antag -74 (no result: S-ASM inh, gsp ag, gsp antagonist)
CSc1nc(N)c2ncn([C@@H]3O[C@H](COP(=O)(O)OP(=O)(O)O)C(O)[C@H]3O)c2n1 (stereo partly specified)	none (no result: S-ASM inh, gsp ag, gsp antagonist)
CCn1c2ccccc2c2nnc(SCC(=O)NCCOC)nc21	gsp ag 10µM
